Lassa entry inh: blocks Lassa virus binding to or entry into cells; AID 540256; Lassa virus pseudotype entry inhibition, cell reporter; Potency, µM (series often up to 37.9 µM), for inactives: top-dose activity change, negative = inhibition, usual class: inhibitors; hit rate 1.2% among 300,000; calls by dose curve; tested in HEK293 cells; note: potency is the fitted concentration of half-maximal effect; nearly all actives have a fitted effect of over 50% in size
HCMV antiviral: blocks human cytomegalovirus replication; HFF cells, HCMV-luciferase reporter, 72 h; active compounds read low; activity change, negative = inhibition, % at 57.5 µM; hit rate 4.5% among 410,000; AID 1259415; in the data active = activity change below about -60%; inconclusive = no clear call, values can overlap the other calls; inactive = above about -39%
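HFF cells seeded 16 h at 37C, treated with compounds, infected with luciferase-reporter HCMV at MOI 1 PFU/cell; luciferase read at 72 h post infection, normalized to buffer-only and Salinomycin controls.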
HCV inhibitor: blocks hepatitis C virus | Huh7.5.1 HCVcc-Cre infection, luciferase reporter, 44 h | Potency, µM (series often up to 41.8 µM), for the others: top-dose activity change, negative = inhibition, most hits filed as inhibitors | hit rate 3.4% among 340,000; active = well fitted inhibition curve with a large enough effect; inconclusive = small, poorly fitted or top-dose-only effect, or another doubt; inactive = no such curve, though single readings can be large or run the other way; note: potency is the fitted concentration of half-maximal effect
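Whole-lifecycle infectious HCVcc-Cre system; cells 1,000/well, compound then virus (~0.5 moi) added 4 h after plating, 44 h culture. Luciferase read 15 sec following 15 min substrate incubation, room temp.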
FMDV antiviral: blocks foot and mouth disease virus; FMDV antiviral cell-based qHTS; hit rate 1.2% among 410,000; AID 1159524; Potency, µM (series often up to 57.9 µM), without a hit: at the highest dose activity change, negative = inhibition, usual class: inhibitors; calls by dose curve; tested in HEK293T cells; note: read-out not given here; potency is the fitted concentration of half-maximal effect; nearly all actives have a fitted effect of over 45% in size
MARV entry inh: blocks Marburg virus binding to or entry into cells. Marburg virus pseudotyped entry inhibition, cell reporter. Potency, µM (titrated, usually from 37.8 µM), for inactives: top-dose activity change, negative = inhibition, actives largely listed as inhibitors. hit rate 1.8% among 300,000. AID 540276; calls by dose curve; tested in HEK293 cells; note: potency is the fitted concentration of half-maximal effect
Starred values were filed as active, the others as inactive; ? = inconclusive; / = no result given; [ ] = remark or other dose. This is a sample that favours compounds with a hit; in the whole collection about 7.9% have one here. % is set by controls: 0 for no effect and ±100 for the full control effect.

SMILES | Lassa entry inh | HCMV antiviral | HCV inhibitor | FMDV antiviral | MARV entry inh
CCN(CC)CCNC(=O)C1CCN(C(=O)c2cnn(-c3ccccc3)c2-n2cccc2)CC1 | 16%[46.1 µM] | 90 | / | 25% | 6%[46.1 µM]
CC(C)(C)CNCc1ccccc1NC(=O)OC(C)(C)C | / | -13 | / | / | /
COc1ccc(C(=O)C2CCCN(Cc3cc(Cl)ccc3O)C2)c(OC)c1 (centres undefined) | ? | -26 | 11µM* | ? | ?
O=C(Cn1nc2c(cc1=O)CCCC2)NCc1ccccc1Cl | 0%[46.1 µM] | 5 | / | 20% | /
CSc1ccc(-c2ccc(C(=O)NCC3CCCO3)c(N3CCC(O)CC3)n2)cc1 (centres undefined) | / | / | / | 46% | /
O=C(CCCN1C(=O)/C(=C/c2cccs2)SC1=S)NNC(=O)c1ccccc1O | ? | ? | ? | -1% | 5%
COc1ccc(OCC(=O)NC2CC(=O)N(c3ccc4c(c3)OCCO4)C2)cc1 (centres undefined) | 11%[46.1 µM] | 13 | / | 0% | /
O=C(Nc1cccnc1)c1ccc(-c2ccccc2)cc1 | / | 1 | ? | 40% | /
C/C=C/c1ccc(OCC(=O)Nc2cc(OC)c(OC)c(OC)c2)c(OC)c1 | 10µM* | -29 | ? | ? | ?
CCn1c(-c2ccccc2F)nc2cc(NC(C)=O)cc(C(=O)N3CCC[C@H]3C(=O)OC)c21 | / | / | / | 15% | /
Cc1ccc(Cn2c(=O)c3cccnc3n(CC(=O)Nc3cc(Cl)ccc3C)c2=O)cc1 | / | 7 | / | -20% | 23%[46.1 µM]
COc1cc(OC)cc(C(=O)N2CCN(C(=O)COc3ccccc3)CC2)c1 | -3%[46.1 µM] | 19 | / | -10% | 5%[46.1 µM]
COc1ccc(NC(=O)C2(C)Cc3c(-c4ccc(NC(C)=O)cc4)ccnc3O2)cn1 (centres undefined) | / | -6 | / | -6% | /
O=C(N/N=C/c1ccccc1O)c1ccncc1 | / | 12 | ? | 21% | /
Cc1ccccc1-c1ccc(/C=C2/SC(N3CCOCC3)=NC2=O)o1 | 13µM* | -17 | ? | -20% | ?
CC(C)(C)c1cc(C(c2cccnc2)N2CCN(CCO)CC2)cc(C(C)(C)C)c1O (centres undefined) | ? | -102* | 10µM* | / | ?
CC(NC(=O)c1cc(COc2ccc3ncccc3c2)on1)c1ccc(F)cc1 (centres undefined) | / | -85* | 2.2µM* | 1.8µM* | /
COc1ccc2oc(=O)cc(CN(C)Cc3ccccc3)c2c1 | -23%[46.1 µM] | ? | 7.9µM* | -5% | ?
CCOc1ccc(NC(=O)C2CCCN(c3c(CC)c(C)nc4ncnn34)C2)cc1 (centres undefined) | / | 31 | 13µM* | ? | -21%[46.1 µM]
Cc1ccc2oc(=O)c3cnn(CC(=O)N4CCN(c5ccccc5F)CC4)c3c2c1 | 15%[46.1 µM] | -1 | / | 0% | 1%[46.1 µM]
Cc1ccc(CN2c3ccccc3-c3nc(SCC(=O)Nc4c(C)cc(C)cc4C)ncc3S2(=O)=O)cc1 | ? | 11 | / | -9% | /
O=C(N/N=C/c1ccc2c(c1)OCO2)c1cc(-c2ccc(F)cc2)nc2ccccc12 | 0.58µM* | 13 | -25% | 22% | ?
CC(=NNC(=O)c1ccncc1)c1ccccc1O | ? | -98* | 4.5µM* | 5% | 3.2µM*
CCOC(=O)Cn1c(=O)n(Cc2ccc(C)cc2)c(=O)c2cccnc21 | / | 0 | 0.79µM* | -21% | /
CCCCN(CCCNC(=O)c1c(C)oc2nc[nH]c(=O)c12)Cc1ccccc1 | 26%[46.1 µM] | -19 | / | -6% | 1%[46.1 µM]
SMILES | Lassa entry inh | HCMV antiviral | HCV inhibitor | FMDV antiviral | MARV entry inh
COC(=O)c1cc(=O)n(-c2ccc(F)cc2)c(=Nc2ccc(F)cc2)s1 | -17% | 64 | ? | 22µM* | ?
CC1/C(=N/O)CC(c2ccccc2)NC1c1ccccc1 (centres undefined) | -11% | -28 | -3% | -25% | 1%
Cc1ccc(Cn2c(C(=O)O)c(CNCc3ccc(OC(C)C)cc3)c3ccc(C)cc32)cc1 | ? | -105* | / | ? | /
CCCCCn1c(=O)c2ccccc2n2c(CCl)nnc12 | -8% | -12 | -25% | 20µM* | -14%[14.2 µM]
COc1ccc2c(c1OC)C(=O)OC2N1C(=O)CC[C@H]1C(=O)Nc1ccc(F)cc1F (some centres undefined) | / | 18 | 0.56µM* | -17% | /
CCOc1ccccc1NC(=O)c1cccc(NC(=O)CC(c2ccccc2)c2ccccc2)c1 | ? | ? | ? | -11% | ?
N#Cc1ccc(NC(=O)Nc2ccc(Oc3ccc(NC(=O)Nc4ccc(C#N)cc4)cc3)cc2)cc1 | ? | -82* | ? | 0% | ?
Cc1c(C(=O)Nc2ccccc2)sc2nc(-c3ccccc3)cn12 | 3% | 1 | 8.9µM* | -13% | -1%
CN(C)C(=O)/C=C\c1cn(-c2ccccc2)nc1-c1ccc2c(c1)OCCO2 | ? | -85* | -28% | -6% | ?
CC(=Nc1ccc(C)cc1)c1sc2ccccc2c1O | ? | 11 | 13µM* | / | ?
O=C(CCN1CCOCC1)Nc1c(-c2ccccc2)c2cc(Br)ccc2[nH]c1=O | 6% | 23 | 5% | 7% | -1%
Cc1ccc(C)c(NC(=O)CCCn2c(C)c3cnn(-c4ccccc4)c(=O)c3c2C)c1 | 12%[46.1 µM] | -13 | / | ? | -23%[46.1 µM]
CCOC(=O)[C@]12Cc3ccccc3[C@H]1N(C)C(=O)c1cc(OC)ccc12 | / | -97* | / | ? | /
COc1cc(CN2CCC3(CCC(CNC(=O)c4cc(C)nn4C)O3)CC2)ccc1F (centres undefined) | / | / | / | 3% | /
O=C(Nc1ccccc1F)c1cnc(N2CCCCC2)c2ccccc12 | -28%[46.1 µM] | 6 | / | -27% | /
CCN(c1ccccc1)S(=O)(=O)c1ccc(OC)c(NC(=O)c2ccccc2OC)c1 | -12% | -8 | ? | -7% | 18%
COCCN1CCN(C(=O)c2cnn(-c3nccc(-c4ccccc4OC)n3)c2-c2ccco2)CC1 | / | / | / | -17% | /
CC1CN(Cc2cccn2-c2ncccn2)Cc2cc(Cl)ccc2O1 (centres undefined) | / | / | / | -14% | /
COc1ccc(CNCC(O)(c2ccccc2)c2ccc(F)cc2)cc1OC (centres undefined) | ? | ? | 10µM* | ? | 2.8µM*
CCCCCCN1C[C@H](n2cc(C3CC3)nn2)[C@@H](O)C[C@H]1c1ccc(Cl)cc1 | 16µM* | / | / | / | /
CCN(CC)S(=O)(=O)c1cc(NC(=O)COC(=O)c2c(C)noc2C)ccc1C | / | 2 | 14µM* | 0% | /
O=C1C=CN(C2OC(CO)C(O)C2O)C(=O)C1 (centres undefined) | / | -73* | / | -9% | /
